ChEMBL document CHEMBL3988442, “University of Dundee, Small-Polar-MMV Screening Library” (2021)
About 13,000 (27%) of roughly 48,000 compounds showed an effect of 50% or more. Some of the results follow.

Test system: Wolbachia pipientis
Test: Anti-Wolbachia Cell-Based Screen
Format: functional
Set-up: scale not given: in the data most compounds retested in dose-response had high values
Conditions: 5 µM

Structure (SMILES) | Percent Effect
Cc1ccc(OC2(C(=O)O)CCN(C(=O)c3ccccc3F)CC2)cn1 | -3.687%
Cc1ccc2nc(C3CCCN3Cc3csc(C)n3)[nH]c2c1 (centres undefined) | 2.616%
Cc1ncncc1C(=O)N1CCC(O)(CN(C)Cc2ccc(F)cc2)C1 (centres undefined) | 90.38%
NC1(C(=O)N2CCC(c3cc(-c4ccccc4Cl)n[nH]3)CC2)CCC1 | -26.69%
Cc1cnn(C(C)C(=O)NCC2CCN(c3cnn(C)c(=O)c3)CC2)c1 (centres undefined) | -4.842%
CCN1C[C@H]2C3(CCN(C(C)=O)CC3)CC[C@@]2(C(=O)N(C)C)C1.O=C(O)C(F)(F)F | 6.202%
CCNC(=O)CN1CCN(c2ccnc3c(F)ccc(F)c23)CC1 | 11.86%
CC1N(CC2CC2)C(=O)COC12CCN(C(=O)c1ccncc1)CC2 (centres undefined) | -6.799%
O=C([C@H]1C[C@H]2OCC[C@H]2N(C(=O)c2ccncc2)C1)N1CCCCO1 | 15.67%
O=C(O)C(F)(F)F.O=C(c1ccncc1)N1CCC2(CCCN(c3ncc(F)cn3)C2)C1 (centres undefined) | 105.7%
N#Cc1cccc(C(=O)N2C[C@H](CO)C[C@H](CN3CCCC3)C2)c1 | -1.985%
CNC(=O)C1CCCN(C(=O)OC)C1 (centres undefined) | -23.89%
CCN(CC)[C@@H]1CN(Cc2cnn(C)c2)[C@@H]2COC[C@H]12 | 6.266%
Cc1ccc(OC2(C(=O)O)CCN(C(=O)c3cc(C)oc3C)CC2)cn1 | -11.44%
Cc1ccc(N2C[C@@H]3CN(C(=O)c4ccccc4)CCO[C@@H]3C2)nn1.O=C(O)C(F)(F)F | -9.523%
CNc1snc(C)c1C(=O)NC(C)CC(=O)c1cccs1 (centres undefined) | 87.28%
O=C(CNc1cc(F)ccc1OC(F)F)NCC(F)(F)F | -13.2%
CN(C)C[C@@H]1CN(C(=O)c2cc(-c3ccccc3)n[nH]2)C[C@@H]1CO | 104.8%
COCC1CC2(CCN(C(=O)c3oc4ccccc4c3C)CC2)CO1 (centres undefined) | -1.277%
O=C(c1ncccn1)N1C[C@@H]2COC[C@]2(COc2cccnc2)C1 | 108.1%
COc1ccc(S(=O)(=O)N2CCn3cnc(COCC4CC4)c3C2)cc1 | -5.165%
CN(Cc1ccncc1)CC(c1cccs1)N1CCOCC1 (centres undefined) | -0.8027%
CS(=O)(=O)CCSc1cccc(C#N)c1 | -1.405%
Cc1noc(C)c1-c1n[nH]c2c1CN(S(=O)(=O)c1ccsc1)CC2 | 10.76%
CC1(C)[C@H](Cc2cc(CO)on2)C[C@@H]1NCc1ccc(CO)o1 | -1.541%
NC(=O)CCC1CCCN(c2ncnc3c2Cc2ccccc2OC3)C1 (centres undefined) | -12.56%

Structure (SMILES) | Percent Effect
CCc1[nH]c2c(CNC(=O)C3CCC(=O)NC3)cc(C)cc2c1C (centres undefined) | -3.367%
CC(C)Nc1nc(N2CCCC2)nc2c1CN(S(C)(=O)=O)CC2 | 105.6%
CC(C)C1CN(C(=O)c2cccs2)CCS1 (centres undefined) | -18.38%
CN(Cc1ccc(C#N)cc1)Cn1nccc1-c1cccnc1 | 11.16%
O=C(CCc1ccc(Cl)s1)N1CCCC(n2cncn2)C1 (centres undefined) | 2.271%
CS(=O)(=O)N1C[C@@H]2COC[C@]2(CN2CCOCC2)C1.O=C(O)C(F)(F)F | 2.768%
O=C(NC[C@@H]1CCCO1)c1cccnc1N1CCCC1c1ccccn1 (some centres undefined) | 123.2%
O=C(O)C(F)(F)F.O=C(O)C(F)(F)F.c1cc2c(cc1CN1CC[C@H]3[C@H]1CCN3CC1CC1)OCO2 | -18.3%
N#Cc1ccc(CN2CCC(c3ccnn3CCO)CC2)cc1 | -5.885%
CCOc1ccc(NC(=O)Cc2cc(C)[nH]n2)cc1CO | -2.214%
CC(c1ccccc1)N1CCC(NC(=O)CCc2ccsc2)CC1 (centres undefined) | 5.953%
COCCCC1(CO)CCCN(Cc2nccs2)C1 (centres undefined) | 3.777%
CC1CCCCN1C(=O)CCn1cnc2sccc2c1=O (centres undefined) | -3.502%
O=C(Nc1cccc(OCc2ccc(F)cc2)c1)C1COCCO1 (centres undefined) | -6.014%
COc1ccc(CCC2CCCN(C(=O)CCc3cc(O)no3)C2)cc1 (centres undefined) | 6.592%
CN(C)C(=O)CN1CCC(c2cccc(Cc3ccc(F)cc3)n2)CC1 | 83.25%
COCCOc1ccc(NC(=O)N2CCCC2c2ccsc2)cn1 (centres undefined) | -8.185%
Cc1cc(C2CCCN(CCCS(N)(=O)=O)C2)n[nH]1 (centres undefined) | 116%
O=C(NCCNC(=O)C1CC1)c1cnc(-c2ccccc2)nc1 | 15.61%
O=C(CCN1C[C@H]2CC[C@@H]1CN(c1ncccn1)C2)NCc1ccco1 | -5.213%
CS(=O)(=O)N1CCN(Cc2cccs2)CC(C(N)=O)C1 (centres undefined) | 99.35%
CCn1cc(S(=O)(=O)N2CCC(C)Sc3ccccc32)cn1 (centres undefined) | -6.533%
CN1CCN(Cc2cnc(S(=O)(=O)CC3CC3)n2CC2CCCO2)CC1 (centres undefined) | -10.61%
CC(C)Cc1nnc2sc(-c3cc(C(C)C)n[nH]3)nn12 | 131.5%
CCOc1ccc(Cl)cc1C(C(=O)O)N1CCC(CO)CC1 (centres undefined) | -16.74%
O=C(O)C(F)(F)F.O=C(O)C(F)(F)F.c1cnc(N2CCOCC3(CCCN(CC4CCOCC4)C3)C2)nc1 (centres undefined) | -3.791%

Structure (SMILES) | Percent Effect
COc1cccc(N2CCN(CC(O)c3cc(C)sc3C)CC2)c1 (centres undefined) | -7.346%
CS(=O)(=O)N(Cc1ccon1)c1ccc2c(c1)OCO2 | -10.09%
Cc1cc(CN2CCc3nc(C)n(C)c(=O)c3CC2)[nH]n1 | -18.21%
Cc1ccccc1CN1CCOC(c2nccc(CN(C)C)n2)C1 (centres undefined) | 127.2%
CCN1C[C@H]2C3(CCN(C(=O)NC(C)C)CC3)CC[C@@]2(C(=O)N(C)C)C1.O=C(O)C(F)(F)F | -2.762%
Cc1cnc(C(=O)N2CCc3ncnc(-c4cnn(C)c4)c3CC2)cn1 | 103.6%
CCc1nc(N)sc1C(=O)N1CCC(c2cc(O)nc(C)n2)CC1 | -4.912%
O=S1(=O)COCCN1CCOc1ccccc1 | -11.75%
Cc1cc(S(=O)(=O)NCC(C)(O)CN(C)C)c(F)cc1F (centres undefined) | 86.13%
CC(NC(=O)N1CCC(CO)CC1)c1csc2ccccc12 (centres undefined) | -26.26%
Cc1nc2sccn2c1CN(CCCN(C)C)Cc1ccco1.O=C(O)CC(O)(CC(=O)O)C(=O)O | 131.3%
CC(=O)N1C[C@@H]2CC[C@H](C1)N(Cc1ccc(Cn3cccn3)cc1)C2 | 6.393%
Cc1nc2cc(C(=O)N(CCC#N)CC3CCCO3)ccc2[nH]1 (centres undefined) | 103.2%
CCN1CC(COc2ccc(OC)cc2)Oc2ccncc2S1(=O)=O (centres undefined) | 109.7%
CC(C)c1ccc(-c2nnn(CCNS(C)(=O)=O)n2)cc1 | -15.95%
CNS(=O)(=O)CCCn1nnc(-c2ccc(F)c(C)c2)n1 | -16.4%
CC(C)COCCCNC(=O)NC(C)c1ccc(-n2cncn2)cc1 (centres undefined) | -8.242%
Cc1cnc(C)c(N2CCC(c3nnc(CN(C)C)n3C3CC3)CC2)n1 | 5.849%
COc1cccc(-c2cc(-c3nc(CN4CCN(C)CC4)no3)[nH]n2)c1 | 0.4618%
CCN(CC)C(=O)c1cc(C2CCCN2C)ccn1.O=CO (centres undefined) | -4.853%
O=C(O)C(F)(F)F.c1coc(CN2CCO[C@H]3[C@@H](OCC4CC4)CC[C@@H]32)c1 | 73.75%
O=C(NCCCc1cccs1)N1CCCCC1CCO (centres undefined) | -11.71%
CN(C)c1ncc(-c2cncnc2)c(C2CNCCO2)n1.Cl (centres undefined) | 130%
CCn1nc(CC(C)C)cc1C(=O)N1C[C@H](O)[C@@H](N2CCCCC2)C1 | -3.036%
CCS(=O)(=O)N1Cc2c(Cn3ccnc3)nn(C(C)C)c2C1 | 9.692%
Cn1cc(CN2CCc3onc(C(=O)Nc4cccnc4)c3C2)cn1 | 104.3%

Structure (SMILES) | Percent Effect
CC(CCc1ccccc1)CC(=O)NC1CCN(CC(N)=O)CC1 (centres undefined) | -10.07%
O=C1NCCN(C(=O)c2cn3ccsc3n2)C1c1cccc(F)c1 (centres undefined) | -4.51%
Cc1c[nH]c(CN(C)C(=O)C2CC(=O)N(Cc3ccncc3)C2)n1 (centres undefined) | -14.3%
Fc1cccc(-c2cccc(N3CCC(NC4CCCOC4)CC3)c2)c1 (centres undefined) | 80.75%
Cc1cccc(S(=O)(=O)NCC(C)N2CCN(C)CC2)c1Cl (centres undefined) | -7.911%
N#Cc1ccc(CCC(=O)N2CCCC(n3cncn3)C2)cc1 (centres undefined) | 122.1%
CN(C)c1ccc(C(=O)N2CCN(Cc3cscn3)CC2)cn1 | 116%
CC1(Cc2ccccn2)NCCc2[nH]cnc21 (centres undefined) | 15.49%
CCn1cc(-c2c(C)c(C3CCOC(C)(C)C3)nc(N)c2C#N)cn1 (centres undefined) | 115.2%
COc1c(F)cc(F)cc1-c1nc2c([nH]1)CCNC2 | -0.5434%
NC(=O)c1ccc(N2CCN(Cc3ccc(F)cc3Cl)CC2)nn1 | 4.526%
Cn1ccnc1SCCNC(=O)CC1CCc2ccccc21 (centres undefined) | -4.259%
Cc1nc(CCN)cc(N2CCC(O)(c3ccc(Cl)cc3)CC2)n1 | -10.13%
CO[C@@H]1CCN(S(=O)(=O)c2cccs2)[C@H]1Cc1cccnc1.O=C(O)C(F)(F)F | 5.775%
COc1cc(F)cc(CNC(=O)Nc2ccn(CC(F)F)n2)c1 | -8.907%
CC(C)C1SCC(=O)Nc2c1cnn2-c1ccc(Cl)cc1 (centres undefined) | 114.3%
CN(CCCO)Cc1cc(Cl)ccc1OCC(O)CN1CCCCCC1 (centres undefined) | 86.94%
CC(C)(C)CC(=O)N1CCC(n2cc(C3(O)CCCC3)nn2)CC1 | 20.32%
CCN(C)c1ncnc2c1CCN(Cc1ccc(OC)cc1)CC2.O=C(O)C(F)(F)F.O=C(O)C(F)(F)F | -7.101%
CCOc1ccc(C#N)cc1NC(=O)N1CCC(N2CCCC2)C1 (centres undefined) | -9.106%
Cc1ccccc1C(CNc1ncnc2c1CCNC2)N(C)C (centres undefined) | 84.04%
O=C(O)C(F)(F)F.O=C(c1cc[nH]n1)N1CC[C@@H]2CN(Cc3ccncc3)S(=O)(=O)[C@@H]2CC1 | -5.267%
COc1c(CNCc2ccc(CS(C)(=O)=O)cc2)c(C)nn1C | 148.4%
O=C(CC1CSc2nccc(=O)n21)NCc1ccco1 (centres undefined) | 9.661%
Cc1cnn(Cc2ccc(NC(=O)N[C@@H]3C=C[C@H](CO)C3)cc2)c1 | -14.53%
O=C(O)c1ccnc(-c2ccnc(NCCc3nc4c(s3)CCC4)n2)c1 | -20.67%
